Measurements: PubChem BioAssay (NCI)
Compounds without any hit were thinned out: in the full panel of roughly 83,000, 20% have a hit.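 Plates (96-well) were seeded with cells, treated with compound at one concentration, and incubated for 48 hours before percent growth was determined.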 Unmarked numbers belong to inactive results. The source made the active and inactive calls. Rule for the calls: active = growth percent below 10; inactive = the rest.

tested on: HL-60(TB) leukemia; experiment: NCI-60 one-dose screen, 48 h (100 = growth as untreated, 0 = no growth, -100 = all killed); details: 10 µM unless noted

Structure (SMILES) | growth
O=c1c2cc(F)ccc2sc2c(N3CCCCC3)nc3ccccc3c12 | 102%
CC1(C)CC[C@]2(C(=O)NCCNCCN)CC[C@]3(C)C(=CC[C@@H]4[C@@]5(C)CCC(=O)C(C)(C)[C@@H]5CC[C@]43C)[C@@H]2C1 | -52.9% (active)
[2H]c1nc(Nc2ncc3cc(C(=O)N(C)C)n(C4CCCC4)c3n2)c([2H])c([2H])c1N1C([2H])([2H])C([2H])([2H])NC([2H])([2H])C1([2H])[2H] | 14.6%
CCOC(=O)c1cc(C(=O)c2ccc(OC)c(OC)c2)n2ccncc12 | 92%
CCNc1nnnn1CC | 111%
N#CCCN1CCN(CCC#N)C1=S | 129%
Cn1ccnc1C(=O)C(=O)Nc1ccc(CC(=O)Nc2ccccc2)cc1 | 107%
CC[N+](CC)=c1cc2oc3cc(N(C)C)ccc3nc-2cc1C | -8.38% (active)
O=C(NC1CCN(Cc2ccccc2)CC1)c1cc2nc(-c3ccc(Cl)s3)cc(C(F)(F)F)n2n1 | 58.6%
O=C1NC(=C(Cl)Cl)/C(=N/S(=O)(=O)N2CCC(C3(C(F)(F)F)N=N3)CC2)N1 | 77%
O=C(NO)c1ccc(Cn2c(=O)n(-c3ccccc3)c(=O)c3ccccc32)cc1 | 1.26% (active)
NS(=O)(=O)c1cnccc1Oc1cccc2cccnc12 | 89.5%
COC(=O)c1ccc(=O)c2nc3/c(=C/O)c(O)cc(=O)c3[nH]c12 | 0.308% (active)
CSc1n(Cc2ccc3ccccc3c2)c(C)c[n+]1Cc1ccc2ccccc2c1 | -45% (active)
